The entries come from a sample that favours hits as a whole.
Pf Dd2 inh: blocks in vitro growth of P. falciparum Dd2; Potency, µM (top dose mostly 28.9 µM), for the others: top-dose activity, negative = inhibition, usual class: inhibitors; P. falciparum Dd2 growth, SYBR Green, 72 h; hit rate 4.3% among 120,000; active = well fitted inhibition curve with a large enough effect;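 note: plate controls were DMSO vehicle for no effect and reference drug for full effect; nearly all actives have a fitted effect of over 65% in size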
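Infected erythrocytes (Dd2, 0.3% parasitemia, 2.5% hematocrit final) are added to compound in RPMI-1640/Albumax II medium, grown 72 h at 37C in low oxygen, then lysed with saponin/Triton-X containing SYBR Green and read by fluorescence.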
Starred values were filed as active, the others as inactive; i = inactive; [ ] = dose if it differs, or a comment. Potency is the fitted concentration of half-maximal effect.

SMILES	Pf Dd2 inh
CC(C)(C)OC(=O)N1CCC(c2c(C(=O)N3CCN(C(=O)c4ccco4)CC3)cnn2-c2cccc(Cl)c2)CC1	10µM*
CCN1c2cc(C(=O)Nc3cccc(OC(F)(F)F)c3)ccc2C(=O)N2CCCCC21 (configuration not stated)	4.5µM*
CCOc1ccc(NC(=O)c2oc3ccccc3c2NC(=O)COc2cccc(OC)c2)cc1	13%
Cc1oc(-c2cccc(Br)c2)nc1Cn1c(SCc2cccc(F)c2)nc2cccnc21	-28%
O=C(N[C@@H]1CN(C(=O)NCc2ccccc2)CCC[C@H]1O)c1ccc(OCc2ccccc2)cc1	-19%
CCOc1ccc2oc(=O)cc(CN3CCN(C(=O)c4ccc(OC)c(OC)c4)CC3)c2c1	-9%
CCN(C(=O)CN1C(=O)c2ccccc2Sc2ccc(C(=O)OC)cc21)c1cccc(C)c1	11µM*
CC(C)NC(=O)Cc1csc2nc(-c3ccccc3)cn12	40%
CCc1ccc(NC(=O)C2CCCN(S(=O)(=O)c3cccc4cccnc34)C2)cc1 (configuration not stated)	14µM*
CCc1noc(-c2cn(C3CCCN(C(=O)c4cccc(Cl)c4)C3)nn2)n1 (configuration not stated)	131%
NC(=O)c1cccc(CN2CCC3(CC2)CC(Cc2ccccc2)=NO3)c1	-4%
C=CCNC(=O)c1cn2c(n1)CN(C(=O)c1cccnc1)CC2	10%[44.1 µM]
C=Cc1ccc(CSc2nc(-c3ccc(Cl)cc3)nc3c2Cc2c(CO)cnc(C)c2O3)cc1	11µM*
COCCn1c(SCC(=O)c2c(C)[nH]c3ccccc23)nc2cc(C(=O)NC(C)C)ccc2c1=O	-27%
C=CCn1cc(CN(CC)Cc2ccc(OC)cc2)c(C)n1	1%
N#Cc1ccc(C(=O)Nc2ccc([C@@H](O)[C@H]3COCC(=O)N3Cc3ccc(F)cc3)cc2)cc1	10µM*
CCN(C(=O)Cn1cccc1-c1nc(-c2ccc(OC)c(F)c2)no1)c1ccccc1	i
CCOc1ccccc1CN1CCN(C(=O)CC2CCOCC2)CC1	-18%
CC(C)C1=NOC2(CCN(Cc3c[nH]c4ccccc34)CC2)C1	-6%
COc1cccc(-c2cc(C3CCN(C(=O)c4cc(C)ccc4C)CC3)[nH]n2)c1	-8%
CCCCN1C(=O)c2ccccc2C(C(=O)NC(C)C)C12CCCCC2 (configuration not stated)	-23%
CCOc1ccccc1NC(=O)c1c(NC(=O)COc2ccccc2)sc2c1CCCC2	54%
CCCc1nn2c(=O)cc(COC(=O)c3ccc(NC(=O)COc4ccccc4)cc3)nc2s1	i
CCC(Oc1ccccc1)C(=O)Nc1cccc(OCc2cc(=O)n3cccc(C)c3n2)c1 (configuration not stated)	i
Cc1c(Nc2nc3ccccc3n3c(C)nnc23)cccc1C(=O)O	9%[0.594 µM]
SMILES	Pf Dd2 inh
COc1ccc(C(=O)N2CCCN(C(=O)C3CC3)C(c3ccccc3)CC(=O)NCC2)cc1F (configuration not stated)	1%
O=C(Nc1ccccc1)c1ccc(-c2cccc3c2CCNC3)o1	11µM*
CSc1nc2sc3c(c2c(=O)n1-c1ccccc1C)CCCC3	i
O=[S+]1([O-])NCC2(CCN(Cc3ccc(OC(F)(F)F)cc3)CC2)Nc2ccccc21	-24%
O=C1NCc2ccccc2CC12CCN(Cc1cccnc1)CC2	-34%
Fc1cccc(-c2nnn3c2nc(NCc2ccc4c(c2)OCO4)c2ccccc23)c1	8%
COc1cccc(C(=O)NC2CCN(c3cc(-c4cccs4)[nH]n3)CC2)c1OC	i
O=C(c1ccc(Cl)cc1)N1CCC2(CC1)N=C(c1ccccc1)NO2	i
Fc1ccc(CN2Cc3[nH]cnc3C[C@H]2c2nc(-c3ccc(Cl)cc3)no2)cc1	-2%[44.1 µM]
CC(=O)c1cc2c(cc1N/C(=N/S(=O)(=O)c1ccc(Cl)cc1)c1ccc(F)cc1)OCO2	-12%
Cc1ccc(Cl)cc1N1CCN(C(c2ccc(F)cc2)c2nnc(-c3ccccc3)o2)CC1 (configuration not stated)	7.9µM*
CC(=O)Nc1ccccc1-c1c(C)nn2c1N(CCCc1ccccc1)CCC2	-21%[44.1 µM]
COc1ccc(C2C=C(c3cccc(OC)c3)Nc3c(C(=O)Nc4ccccc4)cnn32)cc1 (configuration not stated)	13µM*
Cc1ccc(C(=O)NC2CCN(c3cc(-c4ccc(F)cc4)[nH]n3)CC2)cc1C	i
Cn1c([C@H]2CCN(Cc3ccc(Cl)cc3)C2)nc2ccccc21	i
Cc1ccc2nc(NC(=O)c3nc(SCc4ccccc4C)ncc3Cl)sc2c1	8%
Cc1cc(C)c(C(=O)N2CC(c3nc(CCN(C)C(=O)C4CC4)no3)C2)c(C)c1	-1%
Cc1cccc(-n2c(=O)c3c(c4cc(C)ccc4n3C)n(C)c2=O)c1	5%
Cc1nn(-c2ccccc2)c2c1N(CC(=O)N1CCN(c3ccc(Cl)cc3)CC1)C(=O)CS2	46%
COCC(=O)N1c2nc(C(C)C)nn2C2(CCCCC2)[C@@H]2CCCC[C@@H]21	0%
CC1CCc2c(sc(NC(=O)Cc3ccccc3)c2C(=O)Nc2ccc(Cl)cc2)C1 (configuration not stated)	10µM*
O=C(CSc1ccccn1)NCc1cccnc1N1CCOCC1	1%
CC(C)NC(=O)[C@@H]1C[C@H](N)CN1S(=O)(=O)c1cccc2nsnc12	19%
Cc1ccc(CCNC(=O)c2c(C)oc3nc(C)nc(N4CCOCC4)c23)cc1	48%
COc1ccc(-c2nc3ccccc3s2)cc1NC(=O)COc1ccc(C)cc1	10%
SMILES	Pf Dd2 inh
CC1=C(C(=O)Nc2ccccc2)C(c2ccccc2)n2nc(-c3ccco3)nc2N1 (configuration not stated)	i
COc1cc2c(cc1OC)C(CNC(=O)c1cccs1)N(C(=O)Nc1ccccc1)CC2 (configuration not stated)	8.9µM*
CC(=O)N1CC2(CCN(CC3CC3)C2)Cc2ccccc21 (configuration not stated)	-26%[44.1 µM]
CNC(=O)C1CCCN(c2nc3ncccc3o2)C1 (configuration not stated)	-2%[44.1 µM]
CC(C)c1ccc(NC(=O)CS(=O)(=O)c2cccc3nsnc23)cc1	32%
COc1ccc(F)cc1-c1ccc(CN)cc1	-16%[44.1 µM]
COCc1ccc(C(=O)N2CCC3(CC2)CC(c2ccccc2)C(=O)N(C)C3)o1 (configuration not stated)	-13%
COc1ccccc1CNC(=O)CSc1ncc2c(n1)-c1ccc(Cl)cc1N(Cc1ccccc1)S2(=O)=O	1%
Cc1cccc(CNC(=O)Cn2ccc3cc(S(=O)(=O)N4CCCC4)ccc32)c1	i
CC1=C[C@@H](CNC(=O)c2ccncc2)[C@H](C(C)C)C[C@H]1CC(=O)NCc1ccc(C#N)cc1	i
COc1ccc(CC(=O)NC2CCN(c3cnn(C)c(=O)c3)CC2)cc1	i
O=C(c1cc(Br)cn2ccnc12)N1CCC(N2CCNC2=O)CC1	22%
O=C(NCC1CN(C(=O)Cc2cccc(Cl)c2)CC12CN(c1ccccc1)C2)C1CC1 (configuration not stated)	8.9µM*
Cc1ccc(CN[C@@H]2CO[C@H](CNS(C)(=O)=O)[C@H]2O)cc1	-15%[44.1 µM]
CN(C)C[C@@H]1CN(C)C[C@H]1NS(=O)(=O)c1ccc(Br)cc1	1.8µM*

Bioassay records from PubChem.
